Laboratory results from PubChem BioAssay (NCI).
The panel holds about 83,000 compounds, 20% with a hit somewhere; the sample as a whole holds those more often.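 For each line, cells grew in 96-well plates with the test compound present at a single concentration for 48 hours.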 Values without a mark were called inactive. Activity calls are given as the source filed them. Rule for the calls: active = growth percent below 10; inactive = the rest.

Key:
Assay in all cases: NCI-60 one-dose screen, 48 h (100 = growth as untreated, 0 = no growth, -100 = all killed)
Conditions in all cases: 10 µM unless noted
DU-145 prostate = test system: DU-145 prostate
K-562 leukemia = test system: K-562 leukemia
MALME-3M melanoma = test system: MALME-3M melanoma
MDA-MB-231 breast = test system: MDA-MB-231 breast
RXF 393 renal = test system: RXF 393 renal
SF-268 CNS = test system: SF-268 CNS
SF-295 CNS = test system: SF-295 CNS
SF-539 CNS = test system: SF-539 CNS
UACC-257 melanoma = test system: UACC-257 melanoma
M14 melanoma = test system: M14 melanoma
HCT-15 colon = test system: HCT-15 colon
HT29 colon = test system: HT29 colon
SNB-75 CNS = test system: SNB-75 CNS
SNB-19 CNS = test system: SNB-19 CNS
U251 CNS = test system: U251 CNS
PC-3 prostate = test system: PC-3 prostate
SK-MEL-5 melanoma = test system: SK-MEL-5 melanoma
UACC-62 melanoma = test system: UACC-62 melanoma
LOX IMVI melanoma = test system: LOX IMVI melanoma
SK-MEL-28 melanoma = test system: SK-MEL-28 melanoma

Row | Structure (SMILES) | growth (DU-145 prostate) | growth (K-562 leukemia) | growth (MALME-3M melanoma) | growth (MDA-MB-231 breast) | growth (RXF 393 renal) | growth (SF-268 CNS) | growth (SF-295 CNS) | growth (SF-539 CNS) | growth (UACC-257 melanoma) | growth (M14 melanoma) | growth (HCT-15 colon) | growth (HT29 colon) | growth (SNB-75 CNS) | growth (SNB-19 CNS) | growth (U251 CNS) | growth (PC-3 prostate) | growth (SK-MEL-5 melanoma) | growth (UACC-62 melanoma) | growth (LOX IMVI melanoma) | growth (SK-MEL-28 melanoma)
1 | CCCCCCCCCCCCCCCCCCOc1ccc(CC(=O)OCC[N+](C)(C)C)cc1 | 99.9% | 47.7% | 113% | 110% | 90.1% | 104% | 97.6% | 97.9% | 108% | 91.5% | 102% | 94.5% | 113% | 90.7% | 92.2% | 96.9% | 103% | 97.4% | 91.1% | 103%
2 | Cn1cc(C(=O)c2nc(-c3cn(C)c4ccc(F)cc34)no2)c2cc(F)ccc21 | 110% | 96.2% | 96.4% | 96.7% | 116% | 99.6% | 100% | 107% | 94.9% | 100% | 93.4% | 95.5% | 87.4% | 104% | 98.1% | 80.3% | 94.2% | 88.4% | 97.4% | 110%
3 | C[C@]12CC[C@@H]3c4cc(OC(F)F)c(OS(N)(=O)=O)cc4CC[C@H]3[C@@H]1CC[C@@H]2OS(N)(=O)=O | 42.1% | 16.8% | 41% | 54% | 42.1% | 49.7% | 27.3% | 26% | 62.2% | 31.1% | 20.1% | 106% | -3.22% (active) | 53.6% | 33.1% | 52.2% | 27% | 54.1% | 32.8% | 50%
4 | COc1cc(C(=O)N2N=C(c3ccc(S(C)(=O)=O)cc3)CC2c2ccco2)cc(OC)c1OC (stereo not given) | 82.5% | 73.2% | 61.7% | 66.4% | 66.4% | 87.6% | 42.9% | 79.1% | 80.6% | 65.2% | 39.4% | 24.9% | 46.9% | 75.9% | 57.7% | 51% | 39.8% | 29.3% | 50.5% | 89.2%
5 | COc1cccc2c(=O)c3c(sc12)c(N1CCNCC1)nc1ccccc13 | 35.8% | -25.9% (active) | 104% | 53.1% | 79.7% | 87.9% | 102% | 69.6% | 101% | 81.3% | 37.3% | 0.0883% (active) | 79.2% | 80% | 12.2% | 68.3% | 95.3% | 105% | -29.3% (active) | 107%
6 | CCOC(=O)/C(C#N)=C\Nc1ccc2ncnc(Nc3ccc(Cl)cc3Cl)c2c1 | 55.9% | 59.7% | 140% | 85.2% | 77% | 73% | 82.2% | 92.7% | 97.2% | 106% | 92.7% | 79.4% | 91.3% | 86.4% | 81.4% | 59.3% | 78.3% | 90% | 87.4% | 109%
7 | Cc1nn(-c2ccccc2)c2c1N=c1s/c(=C\c3ccc(C(F)(F)F)cc3)c(=O)n1CN2 | 117% | 93.1% | 83.1% | 56.2% | 49.7% | 101% | 84% | 67.8% | -1.84% (active) | 69.4% | 70.1% | 77.6% | 78% | 84.4% | 73.6% | 37.2% | 31.1% | 59.2% | 56.7% | 87.2%
8 | O=C1c2cccc3cccc(c23)C(=O)N1Nc1nc(N2CCOCC2)nc(N2CCN(c3ccccc3)CC2)n1 | 55% | 18.4% | 21.7% | 56.3% | 30.9% | 53.8% | 20.6% | 50.2% | 71.8% | 19.4% | 33.7% | 24.3% | 21.4% | 45.6% | 59.3% | 43.4% | 4.98% (active) | 32.2% | 39.2% | 52.5%
9 | COc1cc(/C=N/NC(=O)c2ccc(C)nc2)cc(OC)c1OC | 114% | 52.2% | 97.3% | 107% | 90% | 104% | 97.4% | 97.6% | 74.3% | 108% | 97.2% | 103% | 79.4% | 108% | 102% | 98.1% | 96.3% | 86.7% | 94.8% | 117%
10 | COc1nc2ccc(C)cc2cc1-c1nc2c(cnn2-c2ccccc2)c(=O)[nH]1 | 97.2% | 34.8% | 126% | 103% | 89.4% | 93.8% | 90.9% | 99.9% | 86.4% | 71% | 61.8% | 48.3% | 87.2% | 84% | 82.6% | 65.9% | 76.9% | 60.2% | 70.4% | 81.9%
11 | COc1ccc(-c2cc3c4c(nc5ccccc5c4c2)CC(c2cc(OC)c(OC)c(OC)c2)O3)cc1 (stereo not given) | 35.4% | 40.9% | 20.8% | 19.6% | -0.548% (active) | 44.4% | 42% | -16% (active) | 46.3% | 57.5% | 45.6% | 45.2% | -30% (active) | 40.1% | 54.8% | 52.3% | 62.6% | 52% | 38.4% | 44%
12 | FC(F)(F)c1cc(Nc2ccc3c(OCCCN4CCOCC4)cccc3n2)ccc1Cl | 55.9% | -31.6% (active) | 54.3% | 10.1% | 23.9% | 54.6% | 0.167% (active) | 36.2% | 96.6% | 40.4% | -39.8% (active) | -22.7% (active) | 40.8% | 35.9% | 9.5% (active) | 33.5% | 69.5% | 55.3% | -37.6% (active) | 41.9%
13 | COc1ccc(/C=C(\C#N)n2nnc3c(F)cccc32)cc1 | 2.45% (active) | 12.1% | 36.8% | 21% | -21.3% (active) | 39.7% | 5.51% (active) | -27.4% (active) | 62.6% | -16.2% (active) | 13.8% | 13.4% | -58.8% (active) | 30.7% | 23.7% | 29.8% | 32.3% | 29.5% | 19.8% | 36.4%
14 | COc1cc(/C=C2\C(=O)Nc3ccc(Br)cc32)cc(OC)c1OC | 91.8% | 32.6% | 88.6% | 65.5% | -13.6% (active) | 84% | 68.6% | 85.6% | 17.2% | 79.2% | 38.6% | 24.4% | 36.5% | 81% | 51% | 60.4% | 56.9% | 51.6% | 57.2% | 80.2%
15 | CC(=O)N1N=C(c2ccc(Nc3nc(Nc4ccc(F)cc4)nc(Nc4ccc(Cl)cc4)n3)cc2)CC1c1ccc(Cl)cc1 (stereo not given) | 111% | 88.1% | 110% | 76.2% | 88.8% | 124% | 123% | 109% | 104% | 108% | 93.4% | 106% | 70.1% | 83.5% | 94.7% | 68.8% | 105% | 99% | 89.8% | 121%
